Assay results taken from PubChem BioAssay (NCI).
This is part of a sample that, as a whole, favours compounds with a hit. Of some 83,000 tested, about 20% had one in any assay.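 How to read the values: 0–100, growth inhibition (40 = 60% inhibited); 0, no net growth; -100 to 0, cell death (-40 = 40% of starting cells died; -100 = all dead).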 A number with no mark means an inactive call. The source made the active and inactive calls. Rule for the calls: active = growth percent below 10; inactive = the rest.

How the values were obtained:
Experiment in all cases: NCI-60 one-dose screen, 48 h (100 = growth as untreated, 0 = no growth, -100 = all killed)
HCT-15 colon = conditions: 10 µM unless noted
HT29 colon = conditions: 10 µM unless noted
SNB-75 CNS = conditions: 10 µM unless noted
U251 CNS = conditions: 10 µM unless noted
PC-3 prostate = conditions: 10 µM unless noted
SK-MEL-5 melanoma = conditions: 10 µM unless noted
UACC-62 melanoma = conditions: 10 µM unless noted
LOX IMVI melanoma = conditions: 10 µM
SK-MEL-28 melanoma = conditions: 10 µM unless noted
SK-MEL-2 melanoma = conditions: 10 µM unless noted
EKVX NSCLC = conditions: 10 µM unless noted
UO-31 renal = conditions: 10 µM unless noted
TK-10 renal = conditions: 10 µM unless noted
ACHN renal = conditions: 10 µM unless noted
CAKI-1 renal = conditions: 10 µM unless noted
A498 renal = conditions: 10 µM unless noted
CCRF-CEM leukemia = conditions: 10 µM unless noted
MOLT-4 leukemia = conditions: 10 µM unless noted
SNB-19 CNS = conditions: 10 µM unless noted
SN12C renal = conditions: 10 µM unless noted

Q: Which results are given for CCCCCCCCc1ccc(S(=O)(=O)Nc2ccc(CC)cc2C(=O)O)cc1?
A: growth (HCT-15 colon): 85.7%; growth (HT29 colon): 124%; growth (SNB-75 CNS): 106%; growth (U251 CNS): 92.9%; growth (PC-3 prostate): 89.7%; growth (SK-MEL-5 melanoma): 80.3%; growth (UACC-62 melanoma): 81.3%; growth (LOX IMVI melanoma): 99.9%; growth (SK-MEL-28 melanoma): 104%; growth (SK-MEL-2 melanoma): 86.7%; growth (EKVX NSCLC): 90.5%; growth (UO-31 renal): 84.8%; growth (TK-10 renal): 104%; growth (ACHN renal): 96%; growth (CAKI-1 renal): 89%; growth (A498 renal): 104%; growth (CCRF-CEM leukemia): 77.9%; growth (MOLT-4 leukemia): 91.1%

Q: How did the growth (HCT-15 colon) turn out when Cc1ccc(C(=O)CSc2nc3ccc(C)cc3c(=O)n2-c2ccc(F)cc2)cc1 was run?
A: 84.6%

Q: And the growth (HT29 colon)?
A: 72.5%

Q: And the growth (SNB-75 CNS)?
A: 7.91% (active)

Q: What about the growth (U251 CNS) of the same molecule?
A: 28.7%

Q: And the growth (PC-3 prostate)?
A: 74%

Q: What about the growth (SK-MEL-5 melanoma) of the same molecule?
A: 72%

Q: And the growth (UACC-62 melanoma)?
A: 86.1%

Q: And the growth (LOX IMVI melanoma)?
A: 72.9%

Q: And the growth (SK-MEL-28 melanoma)?
A: 88.1%

Q: What about the growth (SK-MEL-2 melanoma) of the same molecule?
A: 116%

Q: What about the growth (EKVX NSCLC) of the same molecule?
A: 62.8%

Q: And the growth (UO-31 renal)?
A: 43.8%

Q: What about the growth (TK-10 renal) of the same molecule?
A: 56.3%

Q: What about the growth (ACHN renal) of the same molecule?
A: 19.3%

Q: What about the growth (CAKI-1 renal) of the same molecule?
A: 53%

Q: And the growth (A498 renal)?
A: 19.6%

Q: What about the growth (CCRF-CEM leukemia) of the same molecule?
A: 88%

Q: What about the growth (MOLT-4 leukemia) of the same molecule?
A: 93.2%

Q: CN(C)c1ccnc(NCCCSC(c2ccccc2)(c2ccccc2)c2ccccc2)c1 was tested. Which growth (HCT-15 colon) did it give?
A: 10.7%

Q: What about the growth (HT29 colon) of the same molecule?
A: -51.8% (active)

Q: And the growth (SNB-75 CNS)?
A: 63.1%

Q: What about the growth (U251 CNS) of the same molecule?
A: 6.61% (active)

Q: And the growth (PC-3 prostate)?
A: 7.71% (active)

Q: And the growth (SK-MEL-5 melanoma)?
A: -98.4% (active)

Q: And the growth (UACC-62 melanoma)?
A: 28.6%

Q: And the growth (LOX IMVI melanoma)?
A: 47.9%

Q: What about the growth (SK-MEL-28 melanoma) of the same molecule?
A: -77.3% (active)

Q: What about the growth (SK-MEL-2 melanoma) of the same molecule?
A: 43%

Q: What about the growth (EKVX NSCLC) of the same molecule?
A: 35.5%

Q: What about the growth (UO-31 renal) of the same molecule?
A: 28.9%

Q: What about the growth (TK-10 renal) of the same molecule?
A: 74.4%

Q: What about the growth (ACHN renal) of the same molecule?
A: 53.3%

Q: What about the growth (CAKI-1 renal) of the same molecule?
A: 30.8%

Q: What about the growth (A498 renal) of the same molecule?
A: 89.6%

Q: What about the growth (CCRF-CEM leukemia) of the same molecule?
A: -26.3% (active)

Q: What about the growth (MOLT-4 leukemia) of the same molecule?
A: -8.29% (active)

Q: What does the source list for CCN(CC)c1ccnc(CNCCSC(c2ccccc2)(c2ccccc2)c2ccc(OC)cc2)c1?
A: growth (HCT-15 colon): -58.2% (active); growth (HT29 colon): -63.1% (active); growth (SNB-75 CNS): 3.35% (active); growth (U251 CNS): -80.3% (active); growth (PC-3 prostate): -36% (active); growth (SK-MEL-5 melanoma): -99.9% (active); growth (UACC-62 melanoma): -39.3% (active); growth (LOX IMVI melanoma): -99.2% (active); growth (SK-MEL-28 melanoma): -48.5% (active); growth (SK-MEL-2 melanoma): -35.8% (active); growth (EKVX NSCLC): -8.82% (active); growth (UO-31 renal): 8.36% (active); growth (TK-10 renal): 1.59% (active); growth (ACHN renal): 12.2%; growth (CAKI-1 renal): 0.0931% (active); growth (A498 renal): -84.5% (active); growth (CCRF-CEM leukemia): -3.59% (active); growth (MOLT-4 leukemia): 12.9%

Q: How did the growth (HCT-15 colon) turn out when COc1ccc(-c2ccnc(SCc3cc4cc(Cl)ccc4[nH]c3=O)n2)cc1 was run?
A: 80.8%

Q: What about the growth (HT29 colon) of the same molecule?
A: 84.7%

Q: What about the growth (SNB-75 CNS) of the same molecule?
A: -7.9% (active)

Q: What about the growth (U251 CNS) of the same molecule?
A: 0.922% (active)

Q: What about the growth (PC-3 prostate) of the same molecule?
A: 29.6%

Q: What about the growth (SK-MEL-5 melanoma) of the same molecule?
A: 37.4%

Q: And the growth (UACC-62 melanoma)?
A: 42.5%

Q: What about the growth (LOX IMVI melanoma) of the same molecule?
A: 80.9%

Q: What about the growth (SK-MEL-28 melanoma) of the same molecule?
A: 64.3%

Q: And the growth (SK-MEL-2 melanoma)?
A: 99%

Q: And the growth (EKVX NSCLC)?
A: 57.1%

Q: What about the growth (UO-31 renal) of the same molecule?
A: 79.1%

Q: And the growth (TK-10 renal)?
A: 19.5%

Q: And the growth (ACHN renal)?
A: 55%

Q: What about the growth (CAKI-1 renal) of the same molecule?
A: 26.2%

Q: What about the growth (A498 renal) of the same molecule?
A: 41.6%

Q: What about the growth (CCRF-CEM leukemia) of the same molecule?
A: 79.1%

Q: What about the growth (MOLT-4 leukemia) of the same molecule?
A: 93.6%

Q: For Cc1ccc(C(SCCNCc2cc(N(C)C)ccn2)(c2ccccc2)c2ccccc2)cc1, which growth (HCT-15 colon) is on record?
A: -68.8% (active)

Q: And the growth (HT29 colon)?
A: -77.2% (active)

Q: And the growth (SNB-75 CNS)?
A: 8.64% (active)

Q: And the growth (U251 CNS)?
A: -89.3% (active)

Q: What about the growth (PC-3 prostate) of the same molecule?
A: -43.4% (active)

Q: And the growth (SK-MEL-5 melanoma)?
A: -100% (active)

Q: What about the growth (UACC-62 melanoma) of the same molecule?
A: -64.4% (active)

Q: What about the growth (LOX IMVI melanoma) of the same molecule?
A: -100% (active)

Q: And the growth (SK-MEL-28 melanoma)?
A: -95.3% (active)

Q: What about the growth (SK-MEL-2 melanoma) of the same molecule?
A: -36.3% (active)

Q: And the growth (EKVX NSCLC)?
A: -24.8% (active)

Q: What about the growth (UO-31 renal) of the same molecule?
A: 8.42% (active)

Q: What about the growth (TK-10 renal) of the same molecule?
A: -4.26% (active)

Q: And the growth (ACHN renal)?
A: 3.79% (active)

Q: And the growth (CAKI-1 renal)?
A: -10.4% (active)

Q: And the growth (A498 renal)?
A: -43.8% (active)

Q: What about the growth (CCRF-CEM leukemia) of the same molecule?
A: -3.65% (active)

Q: And the growth (MOLT-4 leukemia)?
A: 8% (active)

Q: How did the growth (HCT-15 colon) turn out when COc1ccc(C(SCCNCc2cc(N(C)C)ccn2)(c2ccccc2)c2ccccc2)cc1 was run?
A: -19.5% (active)

Q: What about the growth (HT29 colon) of the same molecule?
A: -60.2% (active)

Q: What about the growth (SNB-75 CNS) of the same molecule?
A: -0.256% (active)

Q: What about the growth (U251 CNS) of the same molecule?
A: -33.9% (active)

Q: What about the growth (PC-3 prostate) of the same molecule?
A: 2.15% (active)

Q: And the growth (SK-MEL-5 melanoma)?
A: -100% (active)

Q: And the growth (UACC-62 melanoma)?
A: -3.86% (active)

Q: And the growth (LOX IMVI melanoma)?
A: -98.9% (active)

Q: What about the growth (SK-MEL-28 melanoma) of the same molecule?
A: -65.3% (active)

Q: What about the growth (SK-MEL-2 melanoma) of the same molecule?
A: -34.9% (active)

Q: What about the growth (EKVX NSCLC) of the same molecule?
A: 9.49% (active)

Q: And the growth (UO-31 renal)?
A: 15.4%

Q: And the growth (TK-10 renal)?
A: 24.5%

Q: What about the growth (ACHN renal) of the same molecule?
A: 20.3%

Q: What about the growth (CAKI-1 renal) of the same molecule?
A: 11.3%

Q: What about the growth (A498 renal) of the same molecule?
A: 4.54% (active)

Q: Which results are given for CN1CCN(c2ccc(C(=O)/C=C/c3cc(C(F)(F)F)cc(C(F)(F)F)c3)cc2)CC1?
A: growth (HCT-15 colon): -84.2% (active); growth (HT29 colon): -3.47% (active); growth (SNB-75 CNS): -82.3% (active); growth (SNB-19 CNS): -85% (active); growth (U251 CNS): -94.9% (active); growth (UACC-62 melanoma): -85.4% (active); growth (LOX IMVI melanoma): -89.7% (active); growth (SK-MEL-28 melanoma): -96.8% (active); growth (SK-MEL-2 melanoma): -86.2% (active); growth (EKVX NSCLC): -73.2% (active); growth (SN12C renal): -79.8% (active); growth (UO-31 renal): -92.5% (active); growth (TK-10 renal): -88.7% (active); growth (ACHN renal): -99.2% (active); growth (CAKI-1 renal): -73.7% (active); growth (A498 renal): -70% (active); growth (CCRF-CEM leukemia): 5.57% (active)
